Sampled rows, rich in hits. Any-hit rate of the full collection: about 7.3%.
FLuc modulator: inhibits or activates purified firefly luciferase, miR-21 counter-screen; P08659; purified FLuc, Km substrates, luminescence inhibition; Potency, µM (doses to about 57.5 µM), without a hit: at the top dose activity change, negative = inhibition, hits mostly inhibitors; actives 6.9% (n = 360,000); AID 588342;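 note: plate controls were vehicle for no effect and reference inhibitor for full effect; nearly all actives have a fitted effect of over 55% in size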
Target sequence (P08659 whole entry, looked up): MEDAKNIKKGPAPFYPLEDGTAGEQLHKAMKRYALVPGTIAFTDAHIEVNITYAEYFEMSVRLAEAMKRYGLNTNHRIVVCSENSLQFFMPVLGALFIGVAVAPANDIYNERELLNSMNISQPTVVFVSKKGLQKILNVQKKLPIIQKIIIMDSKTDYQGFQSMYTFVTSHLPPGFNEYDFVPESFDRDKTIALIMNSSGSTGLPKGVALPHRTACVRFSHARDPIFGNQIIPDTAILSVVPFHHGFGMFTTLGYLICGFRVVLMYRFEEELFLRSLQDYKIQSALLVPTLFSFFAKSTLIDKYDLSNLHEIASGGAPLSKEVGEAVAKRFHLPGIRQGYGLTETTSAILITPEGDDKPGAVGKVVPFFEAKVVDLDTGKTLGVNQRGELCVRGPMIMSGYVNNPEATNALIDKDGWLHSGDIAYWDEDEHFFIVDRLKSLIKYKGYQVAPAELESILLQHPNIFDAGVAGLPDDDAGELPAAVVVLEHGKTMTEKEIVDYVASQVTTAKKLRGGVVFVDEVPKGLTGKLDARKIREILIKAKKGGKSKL
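Purified P. pyralis luciferase, 10 nM final, with Km-level 10 uM D-luciferin and 10 uM ATP in 50 mM Tris acetate pH 7.5, 10 mM Mg acetate, 0.01% Tween-20, 0.05% BSA; 6-point qHTS titration about 60 µM downward; luminescence read.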
NPC1 promoter act: activators of NPC1 promoter; Huh7 NPC1 promoter luciferase reporter, 24 h; actives 2.4% (n = 320,000); AID 485313; Potency, µM (titrated, usually from 9.22 µM), inactives show at the top dose activation, hits mostly activators; note: % of control where 0% means no effect; nearly all actives have a fitted effect of over 60% in size
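Stable NPC1-promoter luciferase Huh7 line; cpd (DMSO) 24 h, 37 °C, 5% CO2; Amplite luciferase reagent 10 min RT; luminescence readout. qHTS format.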
ELG1 genotoxic: genotoxicity induction in ELG1-luciferase HEK293T cells | AID 504466 | actives 1.3% (n = 330,000) | HEK293T ELG1-luciferase reporter, luminescence, 16 h | Potency, µM (doses to about 46 µM), without a hit: top-dose activity change, positive = activation, usual class: activators; note: % of control where 0% means no effect; nearly all actives have a fitted effect of over 60% in size
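Genotoxicity was scored as increased ELG1-luciferase reporter signal, measured by ONE-Glo luminescence (30 min, room temperature). Compound or vehicle exposure of the HEK293T reporter cells lasted 16 hr at 37°C.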
KinaseGlo FLuc: counter-screen: inhibitors of Kinase-Glo firefly luciferase; Kinase-Glo luciferase, ATP luminescence, 8 min; Potency, µM (doses to about 38.3 µM), without a hit: top-dose activity change, negative = inhibition, usual class: inhibitors; Q27757; actives 0.28% (n = 200,000); note: % is set by controls: 0 for no effect and ±100 for the full control effect; nearly all actives have a fitted effect of over 60% in size
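Substrate mix (final 50 mM imidazole pH 7.2, 50 mM KCl, 7 mM MgCl2, 10 uM ATP, 0.01% Tween 20, 0.05% BSA) plus pin-tool compound, then Kinase-Glo detection mix; 8 min ambient, luminescence read.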
SMN2 splice enh: SMN2 splice variant enhancement; AID 1458; HEK293 SMN2-luciferase splicing reporter, luminescence, 30-36 h; Potency, µM (series often up to 46.1 µM), for inactives: at the highest dose activity change, positive = activation, hits mostly activators; actives 2.8% (n = 210,000); note: % of control where 0% means no effect; nearly all actives have a fitted effect of over 55% in size
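HEK293 cells carry an SMN2 […]–luciferase reporter in which exon 7 inclusion puts luciferase in frame. Cells were plated 10-12 h before compound addition, then incubated 30-36 h at 37C. ONE-Glo luminescence was read; sodium butyrate at 4.5 mM final served as control.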
Rab9 prom act: activates the Rab9 promoter; Huh7 Rab9 promoter-luciferase reporter, luminescence, 24 h; Potency, µM (series often up to 9.22 µM), for the others: at the highest dose activation, negative = inhibition, usual class: activators; actives 2.8% (n = 320,000); AID 485297; note: % of control where 0% means no effect; nearly all actives have a fitted effect of over 60% in size
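Quantitative HTS format; Huh7 Rab9-luciferase reporter cells (1500/well) receive compound 2 h post-plating, incubate 24 h at 37 °C, then get luciferase reagent for 10 min before luminescence reading.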
* marks the source's active call; other numbers are inactive results; u = inconclusive; x = no result shown; [ ] = remark or other dose. Calls come from the whole dose curve; as a rule, active = well fitted curve in the direction sought with a large enough effect; inconclusive = small, poorly fitted or top-dose-only effect, or another doubt; inactive = no such curve, though single readings can be large; an effect the other way counts as inactive or inconclusive. Potency is the fitted concentration of half-maximal effect.

SMILES	FLuc modulator	NPC1 promoter act	ELG1 genotoxic	KinaseGlo FLuc	SMN2 splice enh	Rab9 prom act
Cc1ccc(S(=O)(=O)N/N=C/c2ccc(O)c(O)c2)cc1[N+](=O)[O-]	-31%	-1%	9%	0%	-3%	1%
Cc1ccc(-c2nn3c(C)nnc3s2)cc1NC(=O)C(C)C	-1%	8%	3%	-5%	5%	4%
S=C(NC1CCCCC1)c1ccc2c(c1)OCO2	8.5µM*	24%	12%	0%	19%	25%
O=C(CNC(=O)C1CCCCC1)Nc1ccc(F)c(Cl)c1	2%	-8%	0%	0%	18µM*	-1%
Cc1ccccc1N1CCN(S(=O)(=O)c2nnc(NC(=O)c3ccc(C(C)C)cc3)s2)CC1	24µM*	x	x	x	x	x
Cc1ccc(NCCC(=O)c2cccs2)cc1Cl	u	8%	21µM*	-3%	5%	1%
O=C(COc1cccc(Br)c1)N/N=C1\CCCc2ccccc21	u	7%	9%	-2%	10%	15%
NC(=O)c1ccccc1NC(=O)Nc1cccc(Cl)c1	15µM*	1%	8%	-8%	12%	-8%
COc1ccc(/C=C(/CC(=O)NCc2ccc(Cl)cc2)c2nc3ccccc3s2)cc1	-18%	4%	16%	3%	-13%	-4%
CCCn1nnc(NC(=O)c2ccc(-c3ccccc3)cc2)n1	9.5µM*	2.5µM*	u	10%	u	2.5µM*
O=S(=O)(NC1=NCCC1)c1cccc(NC(=S)Nc2ccc(OC(F)F)cc2)c1	x	x	-3%	x	x	x
O=S(=O)(c1ccc(Cl)cc1)N1CCN(CCc2ccccc2)CC1	-1%	-7%	-3%	x	x	-2%
CC(=O)NNc1ncnc2c1cnn2-c1ccc(C)c(C)c1	u	11%	u	-2%	22%	20%
CN(C)CCCOC(=O)c1sc2ccccc2c1Cl	24µM*	-8%	4%	-2%	x	0%
Nc1ccc2nn(-c3cccc4ccccc34)nc2c1	19µM*	8%	7%	0%	-3%	12%
N#Cc1c(N2CCCC2)nc(N)c2c(N)nc(N3CCCC3)cc12	u	23%	13%	1%	11µM*	u
COc1c(Cl)cc(Cl)cc1/C=C(\C#N)c1nc2ccccc2[nH]1	2%	x	x	x	x	x
COc1ccc(SC[C@H](CC(C)C)N2CCN(C)CCC2=O)cc1	u	u	u	x	x	21%
Cc1cc(C)nc(N/N=C/C=C/c2ccccc2)n1	u	-2%	1%	1%	1%	7%
COc1ccc(C(=O)NCC(=O)OCC(=O)NC23CC4CC(CC(C4)C2)C3)cc1	x	x	4%	x	x	x
Oc1ccc(/C=N/N(c2ccccc2)c2ccccc2)cc1O	1%	-1%	-14%	x	x	4%
COc1ccc(C2(C)NC(=O)N(CC(=O)NC3(C#N)CCCCC3)C2=O)cc1 (stereo not drawn)	4%	2%	9%	x	x	-10%
Cc1ccc2scc(N3CCN(c4ccc(F)cc4)CC3)c(=O)c2c1	-12%	x	x	x	x	x
COc1ccc(NC(=S)Nc2ccc(OC(F)F)cc2)cn1	-7%	1%	0%	-2%	3%	1%
CSc1cccc(NC(=O)/C=C/c2cccc(Cl)c2)c1	8.5µM*	u	18%	0%	14µM*	3.2µM*
SMILES	FLuc modulator	NPC1 promoter act	ELG1 genotoxic	KinaseGlo FLuc	SMN2 splice enh	Rab9 prom act
CC(/C=N/NC(=O)c1cc(-c2ccc(C)s2)[nH]n1)=C\c1ccccc1	u	-7%	4%	1%	27%	1%
CN(CC(=O)Nc1ccc(Cl)c(C(F)(F)F)c1)C(=O)c1cc(-c2ccncc2)nc2ccccc12	u	-3%	-51%	x	x	-3%
Cc1cc(C)cc(S(=O)(=O)Nc2cccc(-c3ccc(N4CCOCC4)nn3)c2)c1	12µM*	x	x	x	x	x
O=C(Nc1ccncc1)c1ccc(F)cc1	4%	1%	2%	0%	-13%	0%
Cc1ccccc1NC(=O)c1ccc2ccccc2c1	15µM*	u	u	x	x	u
COc1ccc(/C=C/C(=O)Nc2ccc(OC)nc2)cc1	7.6µM*	6%	2%	3%	-10%	-2%
O=C(Nc1ccc2c(c1)CCC2)Nc1ccc2c(c1)OCO2	u	3.5µM*	u	-3%	13µM*	2.2µM*
COc1cc(C(=O)NCCNC(=O)c2ccc(C)nc2)cc(OC)c1OC	-1%	-1%	5%	x	x	0%
CCc1cc2c(cc3c(=O)n(CC(=O)N4CCC(C)CC4)nc(CC)n32)s1	-14%	x	x	x	-4%	x
CCOc1ccc(CCNC(=O)c2sc3nc4n(c(=O)c3c2C)CCC4)cc1OCC	2%	-3%	-4%	x	x	4%
COc1ccc(OCC(=O)N/N=C/c2ccc(O[C@@H]3O[C@H](CO)[C@@H](O)[C@H](O)[C@H]3O)cc2)cc1	1%	0%	12%	-3%	-10%	0%
C=CCn1c(C)cc(C2=NNC(=Nc3ccc(C)cc3)SC2)c1C	u	u	6%	0%	21%	u
COc1ccc(-n2cc(CN(C)CCO)c(-c3cccc(F)c3)n2)cc1	2.1µM*	0.45µM*	u	u	x	0.63µM*
COC(=O)NNC(=O)c1ccccc1OC	-2%	4%	0%	-1%	9%	-3%
O=C(CSc1nccn1Cc1ccco1)Nc1cccc(F)c1	-4%	17%	9%	x	x	26%
O=C(Nc1ccc(Cl)c(Cl)c1)Nc1nc(-c2ccccc2)cs1	-2%	0%	1%	3%	-59%	-9%
Cc1ccc(C(=O)NCC(c2cccnc2)N2CCc3ccccc32)cc1C (stereo not drawn)	-14%	x	x	x	x	x
C/C(=N/NC(=O)c1ccccn1)c1c[nH]c2ccccc12	5.4µM*	2.2µM*	10µM*	x	x	3.5µM*
COc1ccc(/C=C/C(=O)c2ccc3c(c2)OCCO3)cc1[N+](=O)[O-]	6.7µM*	2%	0%	-9%	1%	-5%
CCOc1cc2sc(N3CCC(C(=O)Nc4ccc(C)cc4C)CC3)nc2cc1Br	15µM*	x	x	x	u	x
Cc1cccc(-c2cc3nc(C)c(C)c(NCCCn4ccnc4)n3n2)c1	15µM*	3%	-10%	x	x	1%
O=C(Nc1ccc(Cl)c(Cl)c1)c1ccc(Cn2cc(Cl)cn2)cc1	19µM*	21%	7%	-1%	-87%	28%
Cc1ccc(NC(=O)c2nsc(Cl)c2Cl)cc1	1.7µM*	3.5µM*	u	x	x	2.8µM*
